A selection: hits, their analogues and other compounds. The true share with any hit is near 19%.
HT1080 IDH1KD tx: qHTS for induction of synthetic lethality in tumor cells producing 2HG: qHTS for the HT-1080-IDH1KD cell line | HT-1080 IDH1 knockdown viability, ATP luminescence, 48 h | Potency, µM (highest dose often 46.1 µM), most hits filed as cytotoxic | actives 2% (n = 360,000) | AID 686971, 2013
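Cytotoxicity counter-line: IDH1KD HT-1080, 48 h, CellTiter-Glo. Curves classed by r2, magnitude and activity.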
TDP1 cell noCPT: qHTS for Inhibitors of human tyrosyl-DNA phosphodiesterase 1 (TDP1): qHTS in cells in absence of CPT | actives 15% (n = 420,000) | AID 686978, 2013 | Potency, µM (titrated, usually from 46.2 µM), hits mostly inhibitors | DT40 Tdp1-/- hTDP1 cells, no CPT, ATP luminescence, 48 h; further: nearly all actives have a fitted effect of over 55% in size
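Compound effects on proliferation are scored in DT40 Tdp1-/-;hTDP1 cells in the absence of CPT. ATP levels (CellTiter-Glo luminescence) are recorded after a ≥48 hr, 37 °C incubation.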
HT1080NT lethal: qHTS for induction of synthetic lethality in tumor cells producing 2HG: qHTS for the HT-1080-NT fibrosarcoma cell line; Potency, µM (highest dose often 46.1 µM), actives largely listed as cytotoxic; actives 1.6% (n = 360,000); HT-1080-NT fibrosarcoma viability, CellTiter-Glo ATP luminescence, 48 h;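 further: NT is the 2HG producing partner of a matched IDH1 knockdown line; nearly all actives have a fitted effect of over 55% in size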
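Viability of the 2HG-overproducing fibrosarcoma line after 48 hours of compound exposure at 37 degrees C was determined by luminescence with CellTiter-Glo, and concentration-effect curves were then fitted and categorized.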
DT40 TDP1 CPT: qHTS for Inhibitors of human tyrosyl-DNA phosphodiesterase 1 (TDP1): qHTS in cells in presence of CPT; Potency, µM (series often up to 46.2 µM), actives largely listed as inhibitors; actives 12% (n = 420,000); chicken DT40 Tdp1-/-;hTDP1 cells + 20 nM CPT, ATP luminescence, 48 h; further: nearly all actives have a fitted effect of over 55% in size
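Chicken DT40 Tdp1-/- cells complemented with human TDP1, 400 cells/well, exposed to compounds plus 20 nM camptothecin for at least 48 h at 37 C; viability read as ATP content by CellTiter-Glo luminescence.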
IL-1B inflam inh: qHTS for Inhibitors of Inflammasome Signaling: IL-1-beta AlphaLISA Primary Screen | THP-1 LPS/ATP IL-1B secretion, AlphaLISA, 16 h; active compounds read low | activity change, % at 57.5 µM | actives 4.7% (n = 360,000) | AID 743279, 2014; in the data active means activity change below about -50%; inconclusive means mostly about -30% to -49%
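Secreted IL-1B measured by AlphaLISA bead assay after 16 h compound exposure of THP-1 cells; compounds (final up to 57.5 uM) added 1 h before LPS (250 ng/mL) and ATP (1.25 mM) stimulation; lower signal means less secretion.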
Numbers stand for hits; – = inactive; ? = inconclusive; · = not tested or not shown. Unless noted, the call rests on the fitted dose curve; in most records, active means well fitted curve in the direction sought with a large enough effect; inconclusive means small, poorly fitted or top-dose-only effect, or another doubt; inactive means no such curve, though single readings can be large; an effect the other way counts as inactive or inconclusive.

SMILES	HT1080 IDH1KD tx	TDP1 cell noCPT	HT1080NT lethal	DT40 TDP1 CPT	IL-1B inflam inh
Cc1[nH]c(=O)c(C(=O)/C=C/c2ccccc2F)c2c1CCCC2	7.9µM	3.3µM	7.9µM	4.6µM	-97
CN1N=C(C(C)(C)C)CC1=O	18µM	–	?	–	·
Cc1c(-c2ccccc2)[n+](=O)c2c(n1[O-])CCCC2	–	–	–	–	–
C=C(C)COc1ccc2c(c1)CCC1C2CCC2(C)C(=O)C(=NO)CC12 (stereo not given)	?	?	–	16µM	-99
CCOc1ccccc1Nc1nnc(-c2cc3cc(Cl)ccc3oc2=O)s1	·	2.3µM	·	2.3µM	·
O=[N+]([O-])c1cccc(CN2CCC(Cc3ccccc3)CC2)c1	–	–	–	23µM	–
CCN(CCCNC(=O)c1cn(CC)c2ccc(S(=O)(=O)N(C)C)cc2c1=O)c1cccc(C)c1	–	?	–	?	–
Cc1cccc(OCC(=O)Nc2ccccc2N2CCN(C(=O)C(C)C)CC2)c1C	–	?	–	21µM	–
CCc1ccc(Nc2n[n+](-c3ccccc3)c(-c3ccc(N(CC)CC)cc3)s2)cc1	?	9.2µM	?	6.51µM	–
Cc1ccc(Cl)cc1N1CCN(S(C)(=O)=O)CC1	–	–	–	–	–
CCC(C)(C)n1nnnc1C(c1cc(OC)ccc1OC)N1CCC(C(N)=O)CC1 (stereo not given)	–	–	–	–	–
CCN1C(=O)[C@H]2[C@@H](c3ccc(-c4ccc(Cl)c(Cl)c4)cc3)N[C@@](CC(C)C)(C(=O)OC)[C@H]2C1=O	–	?	–	4.1µM	–
Cc1cccc(C(=O)NCc2ccco2)c1	–	–	–	?	–
Cc1cc(S(=O)(=O)NC[C@H]2O[C@@H](n3ccc(N)nc3=O)[C@H](O)[C@@H]2O)c(C)s1	–	–	–	–	–
O=C(O)CN1C(=O)/C(=C/c2cccc(Cl)c2)Oc2ccccc21	–	–	–	–	–
Cc1ccc(C(=O)Nc2nc(C)c(C(=O)Nc3ccc4c(c3)CCC4)s2)cc1	4.11µM	1.3µM	2.31µM	1.3µM	–
COc1cc(NC(=S)NCCc2c[nH]c3ccccc23)c(OC)cc1Cl	?	?	?	?	-66.1
CN1CCN(CCCNC(=S)Nc2ccc(F)c(Cl)c2)CC1	–	–	–	–	?
O=S(=O)(c1cccs1)N1CCC2(CC1)OCCN2S(=O)(=O)c1ccccc1	–	–	–	–	–
Nc1ccc(C(=O)N/N=C/c2cn(Cc3cccc(F)c3)c3ccccc23)cc1	–	?	–	?	–
CCOC(=O)N1CCN(C(=O)CN2C(=O)c3ccccc3S2(=O)=O)CC1	–	–	–	–	–
CN1CCN(c2nc(-c3ccccc3C(F)(F)F)nc3ccccc23)CC1	·	–	·	–	·
CC(=O)Nc1sc2c(c1-c1nc3ccccc3s1)CCN(C(C)C)C2	11.6µM	2.59µM	11.6µM	2.31µM	-105.1
Cc1cc(OCCOCC[N+](C)(C)Cc2ccccc2)ccc1C(C)(C)CC(C)(C)C	·	1.06µM	·	1.19µM	·
COc1ccc(-n2c(O)c(/C=N/Nc3nc(C)cc(C)n3)c3ccccc3c2=O)cc1OC	?	?	?	?	–
O=C(NCCOc1ccccc1)c1cc(C(=O)NCCOc2ccccc2)cc([N+](=O)[O-])c1	–	18µM	–	?	–
c1nc(NCC2(N3CCOCC3)CCCCC2)c2ccsc2n1	–	18µM	–	12µM	–
CCOC(=O)C1=C(C)N=C2SC(C)C(=O)N2C1c1ccc(OCC)c(OCC)c1 (stereo not given)	–	?	–	–	–
